Test results taken from PubChem BioAssay AID1159580 (chemical genetic matrix, 2015).
Hit rate of the full screen: of about 5,500 compounds, about 2,000 (36%) were called active. Inconclusive results (about 18%) are left out. No stated cut-off is given here; in the data, active means normalized growth mostly below about 0.91 (no sharp cut-off); inconclusive means no clear call, values can overlap the other calls; inactive means mostly above about 0.92. The list shows a part of the results.

Experiment: chemical genetic growth profiling, strain panel (AID 1159580);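 further: tested at 20 µM; growth read once vehicle control cultures reached saturation at 30 °C; 1 = growth at the plate median or of vehicle wells; lower values mean less growth of the strain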
Settings: growth OD

Measured: normalized growth

Clc1cccc(NC2=NCCS2)c1Cl
active: S. cerevisiae deletion strains, locus YLR039C, strain RIC1, active compounds read low 0.721 | S. cerevisiae deletion strains, locus YOL006C, strain TOP1, active compounds read low 0.722
inactive: S. cerevisiae deletion strains, locus YAL013W, strain DEP1, active compounds read low 0.995 | S. cerevisiae deletion strains, locus YBR229C, strain ROT2, active compounds read low 1 | S. cerevisiae deletion strains, locus YDL101C, strain DUN1, active compounds read low 1.03 | S. cerevisiae deletion strains, locus YDR150W, strain NUM1, active compounds read low 0.984 | S. cerevisiae deletion strains, locus YEL061C, strain CIN8, active compounds read low 0.974 | S. cerevisiae deletion strains, locus YGR078C, strain PAC10, active compounds read low 1 | S. cerevisiae deletion strains, locus YHR030C, strain SLT2, active compounds read low 0.698 | S. cerevisiae deletion strains, locus YHR087W, strain rtc3, active compounds read low 1.02 | S. cerevisiae deletion strains, locus YJL187C, strain SWE1, active compounds read low 1 | S. cerevisiae deletion strains, locus YJR043C, strain POL32, active compounds read low 1.01 | S. cerevisiae deletion strains, locus YJR075W, strain HOC1, active compounds read low 1.02 | S. cerevisiae deletion strains, locus YKL190W, strain CNB1, active compounds read low 0.996 | S. cerevisiae deletion strains, locus YLR058C, strain SHM2 (second series), active compounds read low 1 | S. cerevisiae deletion strains, locus YLR085C, strain ARP6, active compounds read low 0.931 | S. cerevisiae deletion strains, locus YLR262C, strain YPT6, active compounds read low 0.817 | S. cerevisiae deletion strains, locus YML094W, strain GIM5, active compounds read low 1.03 | S. cerevisiae deletion strains, locus YMR219W, strain ESC1, active compounds read low 1.01 | S. cerevisiae deletion strains, locus YMR263W, strain SAP30, active compounds read low 0.969 | S. cerevisiae deletion strains, locus YMR307W, strain GAS1, active compounds read low 0.776 | S. cerevisiae deletion strains, locus YNL128W, strain TEP1, active compounds read low 1.02 | S. cerevisiae deletion strains, locus YNL153C, strain GIM3, active compounds read low 1 | S. cerevisiae deletion strains, locus YNL298W, strain CLA4 (second series), active compounds read low 0.946 | S. cerevisiae deletion strains, locus YNL322C, strain KRE1, active compounds read low 0.994 | S. cerevisiae deletion strains, locus YNR030W, strain Alg12, active compounds read low 0.971 | S. cerevisiae deletion strains, locus YPL055C, strain LGE1, active compounds read low 0.953 | S. cerevisiae deletion strains, locus YPL241C, strain CIN2, active compounds read low 1.05 | S. cerevisiae deletion strains, locus YPR135W, strain CTF4, active compounds read low 0.928 | S. cerevisiae strains, strain wild type, active compounds read low 0.983
